40 molecules from PubChem BioAssay (NCI) can be followed below.

The panel holds about 83,000 compounds, 20% with a hit somewhere; the sample as a whole holds those more often.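 Cell lines were cultured in 96-well plates, exposed to a single compound concentration, and assessed for percent growth 48 hours later.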 Unmarked numbers belong to inactive results. Active and inactive are the calls of the source. The calls were made as follows: active = growth percent below 10; inactive = the rest.

This experiment relates to MDA-MB-468 breast. Description: NCI-60 one-dose screen, 48 h (100 = growth as untreated, 0 = no growth, -100 = all killed). Conditions: 10 µM unless noted.
Turning to `O=C(/C(=C\c1ccc([N+](=O)[O-])cc1)S(=O)Cc1ccc(F)cc1)c1ccc(F)cc1` (stereo not given), the growth was 16.3%.
Next, `COc1cc(CNS(=O)(=O)c2ccc(C)cc2)ccc1OCc1cn(-c2ccccc2)nn1`: 70.7%; `CC1=C(C)C(=O)C(Nc2cccc(C(=O)OC(C)(C)C)c2)=C(Br)C1=O`: -54% (active).
As for `COc1ccc(-c2nc3cccc(O)c3c(=O)n2Cc2ccccc2)cc1COc1ccc(NC(C)=O)cc1`, the figure is 71.9% [3 µM].
Regarding `Cc1ccc(NC(=O)c2cccc(CN3CCN(C)CC3)c2)cc1Oc1ccc(-c2[nH]nc3ncnc(N)c23)cc1`, the growth was 51.3%.
For the molecule `Cc1ccc(-c2cc3nc(-c4ccccc4)nc(C(Cl)Cl)n3n2)cc1`, the growth was -61.4% (active).
`CCOC(=O)Nc1nn[nH]n1`: the growth was 101%.
As for `Cc1nc2sc(C(=O)Nc3cccc4ncccc34)c(N)c2cc1C(C)O` (stereo not given), the figure is 44.9%; as for `Cn1c(=O)n(C)c2cc(CNCCNc3ccnc4cc(Cl)ccc34)ccc21`, 59.4%; as for `COc1cc2c(Oc3ccc4[nH]c(C)cc4c3F)ncnc2cc1OCCCN1CCCC1`, 99.4%.
Next, `C/C(=C/CCC(C)[C@@H]1CC[C@]2(C)C3=C(CC[C@@]12C)[C@@]1(C)CCC(=O)C(C)(C)[C@@H]1CC3)C(=O)O` (stereo not given in full): -60.4% (active); `COc1ccc2c(c1)c(-c1nn3c(=O)cc(-c4ccccc4)nc3s1)cn2C`: 20.1%; `COC(=O)Cc1nc(C#N)c(N(C)C)o1`: 97.8%.
With `Oc1ccc(N=Nc2ccc(Br)cc2)c(O)c1`, the growth is 15.4%.
Next, `CN1CCC(n2cc(Nc3ncc4c(=O)n(-c5c(Cl)cccc5Cl)cc(Br)c4n3)cn2)CC1`: 12.7%; `N=c1ccn2c(n1)OC1C(O)C(CO)OC12` (stereo not given): 6.2% (active); `CCn1cc(C(=O)N/N=C/c2cccc(F)c2)c(=O)c2cc(F)c(N3CCNC(C)C3)c(F)c21` (stereo not given): 71.6%.
On to `Cc1nc2cc(Nc3nc(NCCO)nc(Nc4ccc(F)cc4)n3)ccc2n1Cc1ccccc1`, for which the growth was 99.2%.
Regarding `CN1CC(c2ccccc2)C(C(=O)c2ccc(Br)cc2)C12C(=O)Nc1ccccc12` (stereo not given), the growth is 106%.
In the case of `Cc1cc(C(NC(=O)CCCCCNc2cccc3c2C(=O)N(C2CCC(=O)NC2=O)C3=O)c2ccc3c(c2)OC(F)(F)O3)c(O)c2ncccc12` (stereo not given), the growth is 69%.
Next, `CC1CCC2(OC1)OC1CC3C4CC=C5CC(O)CCC5(C)C4CCC3(C)C1C2C` (stereo not given): 89.4%.
Take `COc1ccc2c(c1)c(-c1noc(C(=O)c3cn(C)c4ncc(Br)cc34)n1)cn2C`: the growth is 76.1%.
As for `N#Cc1nc(-c2ccc(F)cc2)oc1S(=O)(=O)N1CCOCC1`, the figure is 29%; as for `CC(C)(C)c1cc(Br)cc(C(C)(C)C)c1O`, 110%.
Consider `COc1ccc(-c2nnc3n(C)c(=O)c4ccccc4n23)cc1O`, for which the growth was -2.48% (active).
Next, `Cc1ccc2c(n1)C(=O)C(Oc1ccc(F)cc1)=CC2=O`: 87.7%; `CC(=O)c1ccc2c3c(n(C)c2c1)CCCC3`: 77.9%.
Next, `COc1cc(Cc2cc(-c3ccccc3)n[nH]c2=O)cc(OC)c1OC`: 29%; `O=C(OCc1ccc2cccc(O)c2n1)N1CCN(C(=O)c2cc3cc(F)ccc3[nH]2)CC1`: -59.2% (active); `CCC(C)(c1ccc(O)c(C)c1)c1ccc(O)c(C)c1`: 70.1%.
On to `O=C(C(Br)Br)C(Br)C(Br)c1ccccc1` (stereo not given), for which the growth was 9.8% (active).
Next, `CCOc1cccc(/C=N/NC(=O)Cc2ccc(Nc3ccnc(C(F)(F)F)c3)cc2)c1O`: 1.86% (active); `O=c1[nH]c(NCc2nnnn2-c2ccc(Br)cc2)nc2sc3c(c12)CCCC3`: 96.9%; `COc1ccc(/C=C/C(=O)c2ccc(NC(=O)CSc3nnc(-c4cc(-c5ccccc5)nc5ccccc45)n3-c3ccccc3)cc2)cc1`: 97.2%.
As for `CC(C)C[C@H](NC(=O)[C@H](Cc1ccccc1)n1ccc(N2CCCCC2)cc1=O)B(O)O`, the figure is -24.1% (active); as for `CC(=O)N1N=C(c2cc3ccccc3oc2=O)CC1c1cn(-c2ccccc2)nc1-c1ccc(C)cc1` (stereo not given), 94.6%.
Next, `CCCCOc1ccc(/C=N/NC(N)=S)cc1`: 66.5%.
For `CCN(CC)S(=O)(=O)c1ccc(O)c(NC(=O)c2[nH]c(C)c(C(C)=O)c2CCc2ccc(Cl)cc2)c1`, the growth was 19.8%.
For the molecule `CC1=NC(c2ccc(Cl)cc2)C2=C(N1)/C(=C/c1ccc(Cl)cc1)CCC2` (stereo not given), the growth was 75.8%.
Take `CCN(CC)CCNC(=O)C(Cl)=C1C(Cl)=C(Cl)C(Cl)=C1Cl`: the growth was 75.8%.
